Data from PubChem BioAssay (Tox21).
Where “and” joins values, the source holds several entries; their conditions need not be identical. Equal values may be shown once. Inconclusive results are not listed. A structure can be active in one record and inactive in another. Calls of active or inactive are those of the source. Unless noted, the call rests on the fitted dose curve; in most records, active means well fitted curve in the direction sought with a large enough effect in the repeat runs; inconclusive means weak or mixed curves; inactive means no such curve, though single readings can be large; an effect the other way counts as inactive or inconclusive.

Tests used:
[1] = qHTS assay to identify small molecule antagonists of the estrogen receptor alpha (ER-alpha) signaling pathway using the BG1 cell line in the presence of 0.1 nM 17-beta-estradiol - cell viability counter screen (AID 1259241); further: nearly all actives have a fitted effect of over 40% in size; further: potency means the concentration at half of the fitted maximal effect
In short: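 Following 5 days in phenol red-free medium with charcoal-stripped serum, VM7Luc4E2 cells received test compounds alongside 0.1 nM 17beta-estradiol (final) at 37C for 22 hr. Live cells were then quantified via protease-substrate fluorescence.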

[2] = qHTS assay to identify small molecule antagonists of the androgen receptor (AR) signaling pathway using the MDA cell line in the presence of 0.5 nM R1881 - cell viability counter screen (AID 1259242); further: nearly all actives have a fitted effect of over 45% in size; further: potency means the concentration at half of the fitted maximal effect
In short: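 MDA-kb2 cells (MMTV-luciferase, AR/GR responsive) were treated with compounds plus 0.5 nM R1881 (final) for 16 hr at 37C, 0% CO2. Viability was then read in the same wells as live-cell protease fluorescence (CellTiter-Fluor, 30 min).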

[3] = qHTS assay to identify small molecule phospholipidosis (PLD) inducers (AID 1259344; active means well fitted curve in the direction sought with a large enough effect; an effect the other way counts as inactive or inconclusive)
In short: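 HepG2 cells grown on collagen I take up LipidTOX Red while exposed to compound for 24 h; after fixation they are imaged at 20x and pit metrics are extracted.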

[4] = qHTS assay to identify small molecule HDAC inhibitors (AID 1259364); further: nearly all actives have a fitted effect of over 45% in size; further: potency means the concentration at half of the fitted maximal effect
In short: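 Wild-type HCT-116 cells, plated overnight at 37 C, exposed to compounds 2 hr at 37 C; luminogenic HDAC-Glo substrate then added 30 min at room temperature. Luminescence reports relative endogenous class I/II HDAC activity.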

[5] = qHTS assay to identify small molecule HDAC inhibitors - cell viability counter screen (AID 1259365); further: nearly all actives have a fitted effect of over 50% in size; further: potency means the concentration at half of the fitted maximal effect
In short: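 HCT-116 wild-type, overnight attachment; 2hr drug exposure, 37C; CellTiter-Glo luminescent ATP readout after 30min RT.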

[6] = qHTS assay to identify small molecule agonists of the sonic hedgehog signaling (Shh) pathway - cell viability counter screen (AID 1259366); further: nearly all actives have a fitted effect of over 50% in size; further: potency means the concentration at half of the fitted maximal effect
In short: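 Compounds in DMSO were pin-transferred onto 3T3 Gli1-Luc cells that had settled 4hr; plates then stood 24hr at 37C and 5% CO2. One hour before the end, CellTiter-Fluor was added and fluorescence recorded.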

[7] = qHTS assay to identify small molecule antagonists of the sonic hedgehog signaling (Shh) pathway - cell viability counter screen (AID 1259367); further: nearly all actives have a fitted effect of over 55% in size; further: potency means the concentration at half of the fitted maximal effect
In short: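 After a 4 hr settling period, 3T3 Gli1-Luc cells were treated with DMSO-dissolved chemicals and conditioned medium, kept 24 hr at 37C in 5% CO2, and assayed for viability by CellTiter-Fluor fluorescence following 1 hr reagent incubation.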

[8] = qHTS assay to identify small molecule agonists of the sonic hedgehog signaling (Shh) pathway (AID 1259368; calls by dose curve;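 further: NIH/3T3-derived 3T3Gli1-Luc cells carrying a stable Gli1-driven firefly luciferase reporter; series mostly up to about 92 µM; nearly all actives have a fitted effect of over 15% in size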)
In short: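 NIH/3T3-derived 3T3Gli1-Luc cells with stably integrated Gli1-driven firefly luciferase, 2,000 cells/well, compounds added after 4 hr. Incubated 24 hr at 37C, 5% CO2; luminescence read after 30 min with luciferase reagent at room temperature.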

[9] = molecular target: Estrogen receptor (Homo sapiens) (UniProt P03372); test: qHTS assay to identify small molecule antagonists of the estrogen receptor alpha (ER-alpha) signaling pathway using the BG1 cell line in the presence of 0.1 nM 17-beta-estradiol (AID 1259244); further: nearly all actives have a fitted effect of over 50% in size; further: potency means the concentration at half of the fitted maximal effect
In short: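 VM7Luc4E2 cells (endogenous full-length ER-alpha, 4×ERE-luciferase), kept 5 days in phenol red-free, charcoal-stripped FBS medium; 4,000 cells/well. Compounds added with 0.1 nM (final) 17beta-estradiol, 22 hr at 37C; luminescence read with ONE-Glo after 30 min.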

[10] = molecular target: Androgen receptor (Homo sapiens) (UniProt P10275); test: qHTS assay to identify small molecule antagonists of the androgen receptor (AR) signaling pathway using the MDA cell line in the presence of 0.5 nM R1881 (AID 1259243); further: nearly all actives have a fitted effect of over 50% in size
In short: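 MDA-kb2 cells (MMTV-luciferase, responsive to AR and GR) at 3,000/well, rested 5 h at 37C, 0% CO2, then given compounds plus 0.5 nM R1881 (final) for 16 hr. Luciferase read with ONE-Glo after 30 min at room temperature.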

Measured: Potency

Estrogen receptor (Homo sapiens), sequence (P03372 whole entry, looked up): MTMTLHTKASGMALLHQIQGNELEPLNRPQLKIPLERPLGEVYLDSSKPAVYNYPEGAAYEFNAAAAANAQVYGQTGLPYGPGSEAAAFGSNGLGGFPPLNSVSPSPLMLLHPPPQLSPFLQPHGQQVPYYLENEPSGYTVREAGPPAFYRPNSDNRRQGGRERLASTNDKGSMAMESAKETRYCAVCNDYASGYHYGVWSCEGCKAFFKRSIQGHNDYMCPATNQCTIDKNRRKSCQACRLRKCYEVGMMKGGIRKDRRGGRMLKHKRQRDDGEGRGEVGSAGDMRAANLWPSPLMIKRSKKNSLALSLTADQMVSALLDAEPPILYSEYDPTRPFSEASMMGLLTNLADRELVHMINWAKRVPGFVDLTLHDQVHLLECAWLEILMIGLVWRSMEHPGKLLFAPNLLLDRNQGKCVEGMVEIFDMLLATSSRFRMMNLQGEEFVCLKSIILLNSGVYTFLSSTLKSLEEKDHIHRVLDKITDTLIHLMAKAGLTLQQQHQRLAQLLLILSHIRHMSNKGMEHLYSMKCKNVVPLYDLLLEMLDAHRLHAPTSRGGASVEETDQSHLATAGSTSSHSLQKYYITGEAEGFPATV
Androgen receptor (Homo sapiens), sequence (P10275 whole entry, looked up): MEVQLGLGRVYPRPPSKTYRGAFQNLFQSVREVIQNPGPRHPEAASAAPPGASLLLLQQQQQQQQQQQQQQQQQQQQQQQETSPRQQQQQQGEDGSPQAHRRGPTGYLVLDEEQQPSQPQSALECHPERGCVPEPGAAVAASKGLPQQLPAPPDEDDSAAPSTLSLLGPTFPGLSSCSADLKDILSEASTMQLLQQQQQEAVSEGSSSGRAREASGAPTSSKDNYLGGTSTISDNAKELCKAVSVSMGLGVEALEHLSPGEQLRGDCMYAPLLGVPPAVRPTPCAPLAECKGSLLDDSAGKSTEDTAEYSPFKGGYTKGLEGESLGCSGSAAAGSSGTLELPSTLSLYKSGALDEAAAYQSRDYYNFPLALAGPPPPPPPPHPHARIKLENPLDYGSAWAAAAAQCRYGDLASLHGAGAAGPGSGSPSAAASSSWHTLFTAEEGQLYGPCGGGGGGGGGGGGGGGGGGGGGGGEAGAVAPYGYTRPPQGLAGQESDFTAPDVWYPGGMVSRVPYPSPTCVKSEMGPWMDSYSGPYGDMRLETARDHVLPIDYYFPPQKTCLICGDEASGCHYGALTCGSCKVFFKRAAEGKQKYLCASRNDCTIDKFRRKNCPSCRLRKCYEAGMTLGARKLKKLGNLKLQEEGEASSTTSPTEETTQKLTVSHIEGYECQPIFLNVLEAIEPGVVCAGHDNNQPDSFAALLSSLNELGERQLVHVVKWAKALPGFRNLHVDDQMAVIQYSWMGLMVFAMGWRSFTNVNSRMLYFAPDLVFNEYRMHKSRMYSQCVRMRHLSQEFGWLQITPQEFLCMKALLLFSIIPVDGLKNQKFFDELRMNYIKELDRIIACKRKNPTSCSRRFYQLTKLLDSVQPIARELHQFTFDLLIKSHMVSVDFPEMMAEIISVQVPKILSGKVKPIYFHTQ

CCCCCCCCCC(CC)c1ccc(S(=O)(=O)O)cc1 (configuration not stated)
not listed: [9] | [10]
inactive: all other assays above

[CH3][Sn]([Cl])([Cl])[Cl]
inactive: [1] | [2] | [4] | [6] | [7] | [8]

COc1ccc(C=O)cc1OC
not listed: [3] | [5] | [10]
inactive: all other assays above

CNC(=S)S
not listed: [3] | [5] | [10]
inactive: all other assays above

OCCOCCO
inactive: [1] | [2] | [9] | [4] | [8]
14.1 µM (active) and inactive: [7]
56.1 µM (active) and inactive: [6]

Cl
inactive: [1] | [2] | [4] | [6] | [7] | [8]

ClC(Cl)(Cl)c1ccccc1
not listed: [3] | [5] | [10]
inactive: all other assays above

O=P(OCCCl)(OCCCl)OCCCl
inactive: [1] | [2] | [4] | [6] | [7] | [8]

c1ccc(C2CO2)cc1 (configuration not stated)
inactive: [1] | [2] | [4] | [6] | [7] | [8]

CC1CC(=O)O1 (configuration not stated)
inactive: [1] | [2] | [4] | [6] | [7] | [8]

Nc1ncn[nH]1
not listed: [3] | [9] | [10]
inactive: all other assays above

CC(C)(O)C#N
not listed: [3] | [9] | [10]
inactive: all other assays above

Nc1ccc([N+](=O)[O-])cc1N
inactive: [4] | [5] | [8]
active: [1] 61.1 µM | [6] 30.6 µM and 24.3 µM | [7] 12.2 µM and 19.3 µM

CCOP(=O)(O)OCC (tested in a mixture with another compound)
inactive and 54 µM (active): [2]
inactive and 48.2 µM (active): [6]
inactive and 42.9 µM (active): [7]
inactive: [1] | [4] | [8]

C=C(C)C#N
not listed: [3] | [5] | [10]
inactive: all other assays above

[Cl-].[Cl-].[Cl-].[Fe+3]
not listed: [3] | [9] | [10]
inactive: all other assays above

CCOC(=O)c1ccccc1N
not listed: [3] | [5] | [10]
inactive: all other assays above

O=C(O)CF
not listed: [3] | [10]
inactive: all other assays above

Cn1c(-c2ccccc2)cc(-c2ccccc2)[n+]1C
inactive: [1] | [4] | [6] | [7] | [8]
active: [9] 5.44 µM and 24.3 µM

CCC1(c2ccc(N)cc2)CCC(=O)NC1=O (configuration not stated)
not listed: [1]
inactive: all other assays above

CCOP(=O)(OCC)OCC
not listed: [3] | [9] | [10]
inactive: all other assays above

Cc1cc(Cl)ccc1N=CN(C)C
not listed: [3] | [9] | [10]
inactive: all other assays above

CC1(C)C(C(=O)OC(C#N)c2cccc(Oc3ccccc3)c2)C1(C)C (configuration not stated)
54.9 µM (active) and inactive: [9]
not listed: [3] | [5] | [10]
inactive: all other assays above

O=C1Nc2ccc(Cl)cc2C(c2ccccc2)=NC1O (configuration not stated)
not listed: [9] | [10]
inactive: all other assays above

ClC(Cl)(Cl)Br
inactive: [1] | [2] | [4] | [6] | [7] | [8]

CC(C)=CC1C(C(=O)OCN2C(=O)C3=C(CCCC3)C2=O)C1(C)C (configuration not stated)
not listed: [1] | [5] | [9]
inactive: all other assays above

Cc1ccc(N=CN(C)C=Nc2ccc(C)cc2C)c(C)c1
not listed: [1] | [10]
inactive: all other assays above

CCNc1nc(Cl)nc(NC(C)(C)C#N)n1
inactive: [2] | [4] | [6] | [7] | [8]

c1ccc2c(c1)Nc1ccccc1S2
not listed: [1] | [10]
inactive: all other assays above

CC(C)COC(=O)c1ccccc1C(=O)OCC(C)C
inactive: [2] | [9] | [4] | [6] | [7] | [8]

CN(C)P(=O)(N(C)C)N(C)C
inactive: [2] | [9] | [4] | [6] | [7] | [8]

COP(=O)(NC(C)=O)SC (configuration not stated)
inactive: [2] | [4] | [5] | [6] | [8]
68.7 µM (active) and inactive: [7]

CC(O)CN(CC(C)O)CC(C)O (configuration not stated)
inactive: [2] | [4] | [6] | [7] | [8]

CCOS(=O)(=O)OCC
not listed: [1] | [3] | [10]
inactive: all other assays above

O=C1C(Cl)=C(Cl)C(=O)c2ccccc21
inactive: [8]
active: [2] 43.4 µM | [9] 12.2 µM and 19.3 µM | [5] 61.3 µM and 38.6 µM | [6] 4.34 µM | [7] 4.87 µM

Cc1cccc(N=Nc2ccc(N(C)C)cc2)c1
active: [4] 3.5 µM and 6.86 µM | [6] 35 µM
inactive: [2] | [9] | [5]

CC1(C)Cc2cccc(O)c2O1
inactive: [2] | [9] | [4] | [6] | [7] | [8]

CCOP(=S)(OCC)SCn1c(=O)oc2cc(Cl)ccc21
not listed: [1] | [3] | [10]
inactive: all other assays above

CC(C)(c1ccccc1)c1ccc(O)c(C(C)(C)c2ccccc2)c1
active: [9] 60.6 µM | [6] 60.6 µM and 54.5 µM | [7] 60.6 µM and 43.3 µM
inactive: [4] | [5] | [8]

Clc1ccc(C(Cl)(Cl)Cl)cc1
not listed: [1] | [3] | [10]
inactive: all other assays above

CC(C)(c1ccccc1)c1ccc(O)cc1
inactive: [2] | [4] | [5] | [8]
active: [9] 61.1 µM | [6] 60.6 µM

CC(C)=CC1C(C(=O)OCc2cccc(Oc3ccccc3)c2)C1(C)C (configuration not stated)
not listed: [1] | [10]
inactive: all other assays above

CN(C)c1ccccc1
inactive: [2] | [4] | [6] | [7] | [8]

NC(=O)CN1CCCC1=O
inactive: [2] | [3] | [4] | [6] | [7] | [8]

ClCc1ccccn1
not listed: [1] | [3] | [10]
inactive: all other assays above

CC(C)Nc1nc(Cl)nc(NC(C)C)n1
inactive: [2] | [9] | [4] | [6] | [7] | [8]

Clc1ccccc1-c1nnc(-c2ccccc2Cl)nn1
active: [4] 9.6 µM and 4.31 µM
inactive: [2] | [9] | [5] | [6] | [7]

CCCCOCC1CO1 (configuration not stated)
not listed: [1] | [3] | [10]
inactive: all other assays above

CC(C)CON=O
inactive: [2] | [9] | [4] | [6] | [7] | [8]

Nc1ccc2ccccc2c1
inactive: [2] | [9] | [4] | [6] | [7] | [8]

CCN(CC)C(=O)C(C)Oc1cccc2ccccc12 (configuration not stated)
active: [9] 61.1 µM
not listed: [1] | [3] | [10]
inactive: all other assays above

Cc1ccc([N+](=O)[O-])cc1
inactive: [2] | [9] | [4] | [6] | [7] | [8]

Oc1ccc(Cl)cc1Cl
not listed: [1] | [3] | [10]
inactive: all other assays above

CS(=O)(=O)NC(=O)c1cc(Oc2ccc(C(F)(F)F)cc2Cl)ccc1[N+](=O)[O-]
inactive: [2] | [4] | [5] | [6] | [7] | [8]

Clc1cccc(Cl)c1
inactive: [2] | [4] | [5] | [6] | [7] | [8]

C=CC(Cl)CCl (configuration not stated)
not listed: [1] | [3] | [9]
inactive: all other assays above

C[N+](C)(C)C
inactive: [2] | [9] | [4] | [6] | [7] | [8]

CCCCOCCOC(C)=O
not listed: [1] | [3] | [10]
inactive: all other assays above

O=S(=O)(O)C(F)(F)C(F)(F)C(F)(F)C(F)(F)C(F)(F)C(F)(F)C(F)(F)C(F)(F)F
inactive: [2] | [4] | [5] | [6] | [7] | [8]

COc1ccc(CO)cc1
inactive: [2] | [4] | [6] | [7] | [8]

O=[N+]([O-])c1ccc(Nc2ccccc2)cc1
inactive: [2] | [4] | [5] | [8]
active: [7] 48.9 µM
